In the library only some 2.7% were active in any assay of this set; here they are far more common.
12-LOX inh = inhibitors of human 12S-lipoxygenase ALOX12 | 580,000 tested, 1.1% active | Potency, µM (highest dose often 108 µM), inactives show top-dose activity change, negative = inhibition, hits mostly inhibitors | purified 12hLO, xylenol orange hydroperoxide absorbance; note: % is set by controls: 0 for no effect and ±100 for the full control effect
Target sequence (P18054 whole entry, looked up): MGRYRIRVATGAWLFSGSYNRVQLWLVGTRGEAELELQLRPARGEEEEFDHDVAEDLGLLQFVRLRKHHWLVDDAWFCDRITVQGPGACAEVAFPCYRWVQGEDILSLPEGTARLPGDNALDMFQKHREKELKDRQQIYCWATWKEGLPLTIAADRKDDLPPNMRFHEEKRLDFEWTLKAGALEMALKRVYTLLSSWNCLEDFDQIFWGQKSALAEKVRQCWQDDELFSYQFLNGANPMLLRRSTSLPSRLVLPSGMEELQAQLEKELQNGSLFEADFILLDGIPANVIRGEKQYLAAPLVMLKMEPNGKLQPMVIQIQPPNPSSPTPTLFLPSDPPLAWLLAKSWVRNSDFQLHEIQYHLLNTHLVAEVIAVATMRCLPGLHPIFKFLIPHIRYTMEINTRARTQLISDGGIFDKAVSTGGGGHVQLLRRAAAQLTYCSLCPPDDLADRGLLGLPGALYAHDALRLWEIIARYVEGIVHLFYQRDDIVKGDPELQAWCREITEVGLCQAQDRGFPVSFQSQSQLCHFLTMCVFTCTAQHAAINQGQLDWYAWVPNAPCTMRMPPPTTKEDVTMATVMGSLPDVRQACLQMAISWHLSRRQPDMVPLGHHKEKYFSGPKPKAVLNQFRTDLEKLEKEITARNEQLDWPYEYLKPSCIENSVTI
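Purified human 12hLO (150 nM final) in 25 mM Hepes, 0.01% Triton X-100, pH 7.0 was preincubated 15 min at room temperature with compound. Then 40 uM arachidonic acid was added, 30 min. Hydroperoxide was read by Fe-XO absorbance ratio 573/405 nm.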
TGFb inhibitor = blocks TGF-b signaling; HepG2 CAGA-GFP TGF-b/SMAD3 reporter, GFP fluorescence, 18 h; TGF-beta stimulated, 500 pg/mL final; Potency, µM (top dose mostly 46.1 µM), inactives show at the top dose activity, negative = inhibition, hits mostly inhibitors; 410,000 tested, 1.2% active; AID 588855; note: % is set by controls: 0 for no effect and ±100 for the full control effect; nearly all actives have a fitted effect of over 65% in size
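HEPG2 CAGA-GFP cells (1000/well, DMEM with 1% FBS) were pre-incubated 2 h at 37 degrees C, given compound by pin tool, then stimulated with TGF-beta at 500 pg/mL final for 18 h before per-cell GFP fluorescence imaging.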
ATXN2 expr inh = reduces ATXN2 reporter expression in HEK-293 cells; HEK-293 ATXN2-luciferase reporter, luminescence, 24 h; Potency, µM (doses to about 57 µM), for the others: top-dose activity change, negative = inhibition, actives largely listed as inhibitors; 360,000 tested, 0.72% active; AID 1745845; note: % is set by controls: 0 for no effect and ±100 for the full control effect; nearly all actives have a fitted effect of over 55% in size
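ATXN2-luciferase reporter cells (luciferase flanked by upstream and downstream ATXN2 gene portions) were treated 24 h at 37 °C with compounds at up to 57 uM. SteadyGlo luminescence gave expression; GF-AFC fluorescence gave viability.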
ATXN viability = cell viability loss in ATXN counter-screen | S2 cells (HEK-293 line with an ATXN2-luciferase reporter) viability, CellTiter-Fluor protease fluorescence, 24 h | 400,000 tested, 0.49% active | Potency, µM (series often up to 56.7 µM), actives largely listed as cytotoxic; note: nearly all actives have a fitted effect of over 40% in size
HepG2 viability = kills HepG2 cells in TGF-b inhibitor counter-screen | HepG2 CAGA-GFP viability, ATP luminescence, 18 h | Potency, µM (series often up to 46.1 µM), without a hit: top-dose activity change, negative = cytotoxicity, actives largely listed as cytotoxic | 410,000 tested, 0.76% active | AID 588856
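CellTiter-Glo luminescence gave cytotoxicity after 18 hours at 37 degrees C. The cells were HepG2 CAGA-GFP in 1% FBS DMEM, stimulated with 500 pg/mL TGF-beta after compound addition. %Activity was normalised to no-cell wells (complete cell-killing) and DMSO (no toxicity), and curves were fitted and classified.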
* = called active by the depositor; ! = not confirmed by another sample; [ ] = dose if it differs, or a comment. Calls come from the whole dose curve; as a rule, active = well fitted curve in the direction sought with a large enough effect; inconclusive = small, poorly fitted or top-dose-only effect, or another doubt; inactive = no such curve, though single readings can be large; an effect the other way counts as inactive or inconclusive. Potency is the fitted concentration of half-maximal effect.

Screening Cc1ccc(-c2ccc(/C=N\NC(=O)c3cc4c(ccc5ccccc54)o3)o2)cc1[N+](=O)[O-] returned 12-LOX inh 482.5%, TGFb inhibitor 0.0%, ATXN2 expr inh inconclusive and HepG2 viability 17.0%.
Screening CCCCCCCCCCCC(=O)N/N=C/C(C)=C/c1ccc(C(C)(C)C)cc1 returned 12-LOX inh -0.5%.
CC(C)CC(=O)Nc1n[nH]c2c1CN(C(=O)C1CCN(C)CC1)C2(C)C was read as 12-LOX inh -29.3%[57.4 µM] and ATXN2 expr inh 1.09µM*.
O=C1C(Cl)=C(NCCN2CCOCC2)C(=O)c2ccccc21 was read as 12-LOX inh inconclusive, TGFb inhibitor inconclusive, ATXN2 expr inh -35.8%, ATXN viability inconclusive and HepG2 viability 17.8µM*.
`CCN(CC)c1cc(C)c2cc(NC(=O)c3ccc(F)cc3Cl)ccc2n1` gave 12-LOX inh -17.4%, TGFb inhibitor 0.0%, ATXN2 expr inh inconclusive, ATXN viability inconclusive and HepG2 viability -26.7%.
For Oc1ccccc1C=Nc1cccc2ccccc12 the results were 12-LOX inh 140.1%, TGFb inhibitor -3.3%, ATXN viability inactive and HepG2 viability -7.0%.
Screening Cc1ccc(C)c(Sc2ccc(NC(=O)CCN3C(=O)NC4(CCCC4)C3=O)cc2)c1 returned 12-LOX inh inconclusive, TGFb inhibitor inconclusive, ATXN2 expr inh inconclusive, ATXN viability inconclusive and HepG2 viability 15.8µM*.
Screening COc1ccccc1C(NC(=O)C1CCN(CCOc2ccc(Cl)cc2Cl)CC1)c1ccccn1 (configuration not stated) returned 12-LOX inh inconclusive, TGFb inhibitor inconclusive, ATXN2 expr inh 31.6µM*, ATXN viability 20µM* and HepG2 viability 12.6µM*.
Screening COc1cc(C)ccc1OCCOCCN(C)Cc1ccccc1 returned 12-LOX inh -30.4%, TGFb inhibitor 0.0%, ATXN2 expr inh -13.3%, ATXN viability inactive and HepG2 viability 20µM*.
`CCOc1ccc(-c2nc(N)ncc2-c2ccc(OC)cc2)c(O)c1` gave 12-LOX inh -29.7%, TGFb inhibitor -4.3%, ATXN2 expr inh -4.2%, ATXN viability inactive and HepG2 viability -29.5%.
Cc1ccc(NC(=O)c2ccc([N+](=O)[O-])o2)c(C)c1 was read as 12-LOX inh -4.6%, TGFb inhibitor 12.6µM*, ATXN2 expr inh -7.3%, ATXN viability inactive and HepG2 viability -79.9%.
For O=C(O)c1cc(S(=O)(=O)N2CCN(C(c3ccccc3)c3ccccc3)CC2)ccc1Cl the results were 12-LOX inh 39.8µM*, TGFb inhibitor 0.0%, ATXN2 expr inh -1.8%, ATXN viability inactive and HepG2 viability 12.0%.
`CCCc1cc(=O)n2[nH]c(NC(=O)C3CCCCC3)nc2n1` gave 12-LOX inh -48.5%.
Screening Cc1ccc(/C=C2/Sc3ccccc3N(CC(=O)NCC3CCCO3)C2=O)cc1 (configuration not stated) returned TGFb inhibitor -0.2%, ATXN2 expr inh -19.6%, ATXN viability inconclusive and HepG2 viability -12.3%.
For CCOC(=O)c1c(C)nn(-c2ccc(NC(=O)c3cccs3)cc2)c1C the results were 12-LOX inh -1.3%, TGFb inhibitor -12.1%, ATXN2 expr inh 28.2µM*, ATXN viability inactive and HepG2 viability -18.8%.
C#Cc1ccc([C@H]2C=C(C(=O)NCc3ccccc3)O[C@@H](OCC)[C@@H]2CCCO)cc1 was read as 12-LOX inh 0.0%, TGFb inhibitor inconclusive, ATXN2 expr inh inconclusive, ATXN viability inactive and HepG2 viability 1.7%.
Screening CCOC(=O)c1cc(-c2ccco2)nc2c1c(C)nn2-c1cccc(Cl)c1 returned 12-LOX inh 14.1µM*!, TGFb inhibitor 0.0%, ATXN2 expr inh -5.1%, ATXN viability inactive and HepG2 viability 2.1%.
Cc1ccc(NC(=O)COc2c(CO)cc(F)cc2CO)cc1 was read as 12-LOX inh -26.4%.
`CC1CCC(C(=O)Nc2c(NC3CCCCC3)c3ccccc3oc2=O)CC1` (configuration not stated) gave 12-LOX inh -31.0%.
COc1ccc(CNCCC(c2ccccc2)c2ccc3c(c2)OCO3)cc1 (configuration not stated) was read as 12-LOX inh inconclusive, TGFb inhibitor 22.4µM*, ATXN2 expr inh 25.1µM*!, ATXN viability 22.4µM* and HepG2 viability -98.0%.
Screening CCOc1ccc(NC(=O)c2ccc(NC(=S)NC3CCCCC3)cc2)cc1 returned 12-LOX inh 0.0%, TGFb inhibitor inconclusive, ATXN2 expr inh -37.2%, ATXN viability inconclusive and HepG2 viability 17.8µM*.
`COc1cc(/C=N/NC(=S)Nc2cccc(Cl)c2C)ccc1OCC(=O)N1CC(C)OC(C)C1` (configuration not stated) gave 12-LOX inh 44.7µM*, TGFb inhibitor inconclusive, ATXN2 expr inh -19.5%, ATXN viability inconclusive and HepG2 viability 10.8%.
For CC[N+](C)(CC)CCCOC(=O)C1(c2ccccc2)CCCC1 the results were 12-LOX inh 20µM*.
COc1cccc(C(=O)NCC(=O)OCC(=O)Nc2ncc(Cl)cc2Cl)c1 was read as 12-LOX inh -25.1%, TGFb inhibitor 40.2%, ATXN2 expr inh 9.6%, ATXN viability inactive and HepG2 viability 10µM*.
For O=C(COc1ccccc1[N+](=O)[O-])OCCCOC(=O)COc1ccccc1[N+](=O)[O-] the results were 12-LOX inh -2.4%, TGFb inhibitor 8.2%, ATXN2 expr inh -16.6%, ATXN viability inactive and HepG2 viability 1.1%.
For Cc1cc(C)cc(NC(=O)C2CCCN2S(=O)(=O)c2ccc3nc(-c4ccccc4)[nH]c3c2)c1 (configuration not stated) the results were 12-LOX inh -8.2%, TGFb inhibitor inconclusive and HepG2 viability -28.5%.
Screening COc1cc(/C=C/C(=O)c2ccc3c(c2)OCO3)cc(OC)c1OC returned TGFb inhibitor 17.8µM*, ATXN2 expr inh inconclusive, ATXN viability inconclusive and HepG2 viability 22.4µM*.
`CCC(C)NC(=O)c1ccc(CNC(=O)NC(C)C)cc1` (configuration not stated) gave 12-LOX inh 22.8%.
For COc1ccc(N(Cc2cc(CN3CCOCC3)cs2)S(=O)(=O)c2ccc(F)cc2)cc1 the results were 12-LOX inh -5.1%.
Screening COc1ccc(/C=N/n2c(C3CCCCC3)n[nH]c2=S)c(OC)c1 returned 12-LOX inh 39.8µM*, TGFb inhibitor 4.1%, ATXN viability inactive and HepG2 viability -8.5%.
Nc1ccc(N=Nc2ccccc2O)c(N)c1 was read as 12-LOX inh 0.0%, TGFb inhibitor inconclusive, ATXN2 expr inh 70.2%, ATXN viability inactive and HepG2 viability -0.1%.
`Cc1cc(C)cc(Nc2nc(-c3ccccc3F)no2)c1` gave 12-LOX inh 28.0%.
Cc1ccn2c(-c3n[nH]c(=S)n3C)c(C)nc2c1 was read as 12-LOX inh 44.7µM*, TGFb inhibitor -6.9%, ATXN2 expr inh 0.7%, ATXN viability inconclusive and HepG2 viability 3.5%.
`COc1cc(CNC(=O)c2nc(-c3ccccc3)oc2C)cc(OC)c1OC` gave 12-LOX inh 5.1%.
For COC(=O)c1[nH]c2c(c1C)C(=O)CC(c1cc(OC)c(OC)c(OC)c1)C2 (configuration not stated) the results were 12-LOX inh 15.6%, TGFb inhibitor 4.8%, ATXN viability inactive and HepG2 viability 3.2%.
